Laboratory results published in publication PMC9911399, “Two distinct binding modes provide the RNA-binding protein RbFox with extraordinary sequence specificity”.
Numbering of substitutions follows the chain as printed; changes in the protein carry UniProt numbers. In all, about 16,000 sequences were measured (“ka relative to ugcaugu”: median about 0.0091, highest 2% from about 0.032 on). What follows is part of a selection rich in the highest values, with near analogues and random picks from the rest.

T1: RBFOX1 RRM (Homo sapiens, UniProt Q9NWB1 109-208)
T1 sequence: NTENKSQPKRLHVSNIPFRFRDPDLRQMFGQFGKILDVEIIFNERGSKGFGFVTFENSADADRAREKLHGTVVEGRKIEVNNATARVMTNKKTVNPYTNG

B1: UAACAUU (DNA:RNA)
RNA: GGGAGACCGGAAUUCAGAUUGUCCUAACAUUUUAAAUCCCGUCGUAGCCACCA
DNA 1: CAATCTGAATTCCGGTCTCCC
DNA 2: TGGTGGCTACGACGGGATT
B2: UACAGUC (DNA:RNA)
RNA: B1 RNA with A27C, C28A, A29G, U31C
DNA 1: CAATCTGAATTCCGGTCTCCC
DNA 2: TGGTGGCTACGACGGGATT
B3: AGCAGAA (DNA:RNA)
RNA: GGGAGACCGGAAUUCAGAUUGUCCAGCAGAAUUAAAUCCCGUCGUAGCCACCA
DNA 1: CAATCTGAATTCCGGTCTCCC
DNA 2: TGGTGGCTACGACGGGATT
B4: GUCAUGA (DNA:RNA)
RNA: B3 RNA with A25G, G26U, G29U, A30G
DNA 1: CAATCTGAATTCCGGTCTCCC
DNA 2: TGGTGGCTACGACGGGATT
B5: GGAUGGA (DNA:RNA)
RNA: B3 RNA with A25G, C27A, A28U, A30G
DNA 1: CAATCTGAATTCCGGTCTCCC
DNA 2: TGGTGGCTACGACGGGATT
B6: GCAUGGA (DNA:RNA)
RNA: B3 RNA with A25G, G26C, C27A, A28U, A30G
DNA 1: CAATCTGAATTCCGGTCTCCC
DNA 2: TGGTGGCTACGACGGGATT
B7: GCAUGAU (DNA:RNA)
RNA: B3 RNA with A25G, G26C, C27A, A28U, A31U
DNA 1: CAATCTGAATTCCGGTCTCCC
DNA 2: TGGTGGCTACGACGGGATT
B8: GGAUGAC (DNA:RNA)
RNA: B3 RNA with A25G, C27A, A28U, A31C
DNA 1: CAATCTGAATTCCGGTCTCCC
DNA 2: TGGTGGCTACGACGGGATT
B9: GCAUUUU (DNA:RNA)
RNA: B1 RNA with U25G, A26C, C28U, A29U
DNA 1: CAATCTGAATTCCGGTCTCCC
DNA 2: TGGTGGCTACGACGGGATT
B10: GGCAUAA (DNA:RNA)
RNA: B3 RNA with A25G, G29U
DNA 1: CAATCTGAATTCCGGTCTCCC
DNA 2: TGGTGGCTACGACGGGATT
B11: GCAUUCA (DNA:RNA)
RNA: B3 RNA with A25G, G26C, C27A, A28U, G29U, A30C
DNA 1: CAATCTGAATTCCGGTCTCCC
DNA 2: TGGTGGCTACGACGGGATT
B12: GGCAUGA (DNA:RNA)
RNA: B3 RNA with A25G, G29U, A30G
DNA 1: CAATCTGAATTCCGGTCTCCC
DNA 2: TGGTGGCTACGACGGGATT
B13: GCAUGAC (DNA:RNA)
RNA: B3 RNA with A25G, G26C, C27A, A28U, A31C
DNA 1: CAATCTGAATTCCGGTCTCCC
DNA 2: TGGTGGCTACGACGGGATT
B14: GUAUGAC (DNA:RNA)
RNA: B3 RNA with A25G, G26U, C27A, A28U, A31C
DNA 1: CAATCTGAATTCCGGTCTCCC
DNA 2: TGGTGGCTACGACGGGATT
B15: GCAUAAU (DNA:RNA)
RNA: B1 RNA with U25G, A26C, C28U, U30A
DNA 1: CAATCTGAATTCCGGTCTCCC
DNA 2: TGGTGGCTACGACGGGATT
B16: CCUUGGG (DNA:RNA)
RNA: B3 RNA with A25C, G26C, C27U, A28U, A30G, A31G
DNA 1: CAATCTGAATTCCGGTCTCCC
DNA 2: TGGTGGCTACGACGGGATT
B17: CGCCUAC (DNA:RNA)
RNA: B3 RNA with A25C, A28C, G29U, A31C
DNA 1: CAATCTGAATTCCGGTCTCCC
DNA 2: TGGTGGCTACGACGGGATT
B18: AUGAUGU (DNA:RNA)
RNA: B3 RNA with G26U, C27G, G29U, A30G, A31U
DNA 1: CAATCTGAATTCCGGTCTCCC
DNA 2: TGGTGGCTACGACGGGATT
B19: GCAUUGA (DNA:RNA)
RNA: B3 RNA with A25G, G26C, C27A, A28U, G29U, A30G
DNA 1: CAATCTGAATTCCGGTCTCCC
DNA 2: TGGTGGCTACGACGGGATT
B20: GUAUGUA (DNA:RNA)
RNA: B3 RNA with A25G, G26U, C27A, A28U, A30U
DNA 1: CAATCTGAATTCCGGTCTCCC
DNA 2: TGGTGGCTACGACGGGATT
B21: GCAUAGA (DNA:RNA)
RNA: B1 RNA with U25G, A26C, C28U, U30G, U31A
DNA 1: CAATCTGAATTCCGGTCTCCC
DNA 2: TGGTGGCTACGACGGGATT
B22: GCAUAAA (DNA:RNA)
RNA: B3 RNA with A25G, G26C, C27A, A28U, G29A
DNA 1: CAATCTGAATTCCGGTCTCCC
DNA 2: TGGTGGCTACGACGGGATT
B23: GCAUAUA (DNA:RNA)
RNA: B1 RNA with U25G, A26C, C28U, U31A
DNA 1: CAATCTGAATTCCGGTCTCCC
DNA 2: TGGTGGCTACGACGGGATT
B24: GCCAUGA (DNA:RNA)
RNA: B3 RNA with A25G, G26C, G29U, A30G
DNA 1: CAATCTGAATTCCGGTCTCCC
DNA 2: TGGTGGCTACGACGGGATT
B25: GUAUGAG (DNA:RNA)
RNA: B3 RNA with A25G, G26U, C27A, A28U, A31G
DNA 1: CAATCTGAATTCCGGTCTCCC
DNA 2: TGGTGGCTACGACGGGATT
B26: GCAUGUA (DNA:RNA)
RNA: B3 RNA with A25G, G26C, C27A, A28U, A30U
DNA 1: CAATCTGAATTCCGGTCTCCC
DNA 2: TGGTGGCTACGACGGGATT
B27: GGAUGAG (DNA:RNA)
RNA: B3 RNA with A25G, C27A, A28U, A31G
DNA 1: CAATCTGAATTCCGGTCTCCC
DNA 2: TGGTGGCTACGACGGGATT
B28: GCAUGAA (DNA:RNA)
RNA: B3 RNA with A25G, G26C, C27A, A28U
DNA 1: CAATCTGAATTCCGGTCTCCC
DNA 2: TGGTGGCTACGACGGGATT
B29: GCAUGAG (DNA:RNA)
RNA: B3 RNA with A25G, G26C, C27A, A28U, A31G
DNA 1: CAATCTGAATTCCGGTCTCCC
DNA 2: TGGTGGCTACGACGGGATT
B30: CGCAUGA (DNA:RNA)
RNA: B3 RNA with A25C, G29U, A30G
DNA 1: CAATCTGAATTCCGGTCTCCC
DNA 2: TGGTGGCTACGACGGGATT

What follows are binders tested against T1, RBFOX1 RRM (assay: EMSA; HiTS-Eq, 1 nM pool, 10 min; buffer printed only for the single-RNA assays: 10 mM Tris pH 7.5, 150 mM NaCl, 3.4 mM EDTA, 0.001% NP-40, 30 C). Conditions: tags: His6 N-terminal (pET28a); label: 5' 32P.
Summary of the method: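 Purified RbFox RRM, wild type or mutant, was incubated for 10 min in 50 µL with 1 nM of a 5′-radiolabelled RNA pool carrying 7 randomized nucleotides, whose flanks were annealed to DNA oligonucleotides, over a series of increasing protein concentrations. Unbound RNA was resolved on 8% native PAGE, cut out, reverse-transcribed, barcoded by PCR and sequenced on an Illumina HiSeq 2500. Relative association constants were derived from changes in read counts for each RNA species versus the control reaction and normalised to the cognate motif.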

Row | Binder | binding signal
1 | B1 | 0.00574 KA relative to UGCAUGU
2 | B2 | 0.00675 KA relative to UGCAUGU
3 | B3 | 0.00732 KA relative to UGCAUGU
4 | B4 | 0.0126 KA relative to UGCAUGU
5 | B5 | 0.0107 KA relative to UGCAUGU
6 | B6 | 0.0333 KA relative to UGCAUGU
7 | B7 | 0.626 KA relative to UGCAUGU
8 | B8 | 0.015 KA relative to UGCAUGU
9 | B9 | 0.0088 KA relative to UGCAUGU
10 | B10 | 0.00272 KA relative to UGCAUGU
11 | B11 | 0.00789 KA relative to UGCAUGU
12 | B12 | 0.156 KA relative to UGCAUGU
13 | B13 | 0.599 KA relative to UGCAUGU
14 | B14 | 0.0127 KA relative to UGCAUGU
15 | B15 | 0.00163 KA relative to UGCAUGU
16 | B16 | 0.00389 KA relative to UGCAUGU
17 | B17 | 0.00556 KA relative to UGCAUGU
18 | B18 | 0.0132 KA relative to UGCAUGU
19 | B19 | 0.0124 KA relative to UGCAUGU
20 | B20 | 0.0125 KA relative to UGCAUGU
21 | B21 | 0.0137 KA relative to UGCAUGU
22 | B22 | 0.00438 KA relative to UGCAUGU
23 | B23 | 0.0014 KA relative to UGCAUGU
24 | B24 | 0.0124 KA relative to UGCAUGU
25 | B25 | 0.0141 KA relative to UGCAUGU
26 | B26 | 0.473 KA relative to UGCAUGU
27 | B27 | 0.0205 KA relative to UGCAUGU
28 | B28 | 0.594 KA relative to UGCAUGU
29 | B29 | 0.684 KA relative to UGCAUGU
30 | B30 | 0.67 KA relative to UGCAUGU
